# Active and inactive are the calls of the source.
# What was measured:
# [1] = small molecules captured by biotinylated probe aFSTL3 – biochemical, small-molecule microarray, fluorescence 635/667, stem cell growth factor project, primary screen (AID 1064); conditions: higher = more signal;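 note: measures binding of the biotinylated anti-FSTL3 antibody to printed compounds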
# [2] = binders from COS7 lysate, DM2A8 probe, primary screen, torsin A project, cell lysate, small-molecule microarray, fluorescence 635/667 (AID 1065); conditions: higher = more signal, COS7 lysate expressing mutant human TOR1A
# [3] = small molecules captured by biotinylated probe aFGF2 – biochemical, small-molecule microarray, fluorescence 635/667, stem cell growth factor project, primary screen (AID 1067); conditions: higher = more signal;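 note: measures binding of biotinylated aFGF2 protein to printed compounds on slides; z-score merges feature fluorescence and signal-to-noise across triplicate slides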
# [4] = small molecules captured by biotinylated probe aFGF10 – biochemical, small-molecule microarray, fluorescence 635/667, stem cell growth factor project, primary screen (AID 1071); conditions: higher = more signal;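 note: score merges 667 nm spot intensity and signal to noise from triplicate slides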
# [5] = target: Neurogenic locus notch homolog protein 2 (Homo sapiens) (UniProt Q04721); experiment: small molecules binding Notch2 protein – biochemical, small-molecule microarray, 635 nm fluorescence, stem cell growth factors, primary screen (AID 1073); conditions: higher = more signal
# [6] = target: Pro-neuregulin-1, membrane-bound isoform (Homo sapiens) (UniProt Q02297); experiment: small molecules binding neuregulin-1 protein – biochemical, small-molecule microarray, fluorescence 635/667, psychiatric disease protein project, primary screen (AID 1075); conditions: NRG1 binding, 635 nm fluorescence, higher = more signal;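 note: score combines 667 nm spot fluorescence with signal to noise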
# [7] = system: Neuregulin-1 EGF-like domain; experiment: small molecules binding NRG1 EGF domain – biochemical, small-molecule microarray, 635 nm fluorescence, primary screen (AID 1081); conditions: higher = more signal;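 note: binding of the protein to compounds printed on small-molecule microarray slides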
# [8] = FRG1 expression reporter modulators in myotubes – cell-based, C2C12 myotubes, firefly/Renilla luciferase, luminescence, FRG1 inhibition for FSHD, primary screen (AID 1084); conditions: FRG1 promoter luciferase, higher = more signal, called active from +8 up or from −8 down
# [9] = small molecules captured by biotinylated probe aFST – biochemical, small-molecule microarray, fluorescence 635/667, stem cell growth factor project, primary screen (AID 1086); conditions: higher = more signal;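 note: score merges 667 nm fluorescence with signal-to-noise of each printed compound spot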
# [10] = binders of probe aHhip on microarray, primary screen, stem cell growth factor project, biochemical, small-molecule microarray, fluorescence 635/667 (AID 1087); conditions: higher = more signal;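 note: score merges spot fluorescence at 667nm with spot signal to noise ratio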
# [11] = system: PRMT1 (protein arginine N-methyltransferase 1); experiment: small molecules binding arginine methyltransferase PRMT1 – biochemical, small-molecule microarray, 635 nm fluorescence, primary screen (AID 1088); conditions: higher = more signal;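 note: binding of Prmt1 protein to compounds spotted on small-molecule microarray slides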
# [12] = growth effects on S. cerevisiae YJM789 – YJM789 clinical isolate, OD600, 24 h, basal, primary screen (AID 1089); conditions: higher = more signal, called active from +8 up or from −8 down;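 note: growth of clinical yeast isolate S. cerevisiae YJM 789 seeded 1000 cells per well; test concentration not given here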
# [13] = S. pombe growth modifiers, basal conditions – strain 972, OD600, 24 h, no modulator, primary screen (AID 1090);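 note: basal condition with compound alone and no growth modifier present; test concentration not given here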; conditions: S. pombe 972 growth, higher = more signal, called active from +8 up or from −8 down
# [14] = budding yeast growth modifiers under rapamycin – strain BY4716, OD600, 96 h, primary screen (AID 1091); note: test concentration not given here; conditions: S. cerevisiae BY4716 + rapamycin, higher = more signal, called active from +8 up or from −8 down
# [15] = target: Torsin-1A-interacting protein 2 (Homo sapiens) (UniProt Q8NFQ8); experiment: small molecules binding lysate-expressed LULL1 – cell lysate, human LULL1 lysate, 635/667 nm fluorescence, primary screen (AID 1092); conditions: small-molecule microarray, hLULL1 lysate binding, 635 nm fluorescence; higher = more signal;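 note: probe is lysate of COS7 cells overexpressing human LULL1; score merges per-feature 667 nm fluorescence with signal-to-noise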
# [16] = optical density change of DRC41 E. coli – strain DRC41, OD650, 24 h, E. coli filamentation project, primary screen (AID 1093);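 note: MC1000 strain lacking acrAB efflux and sulA so SOS filamentation is blocked; test concentration not given here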; conditions: E. coli DRC41 growth, higher = more signal, called active from +8 up or from −8 down
# [17] = probe aLefty2 binding to arrayed compounds – biochemical, biotinylated probe, 635/667 nm fluorescence, primary screen (AID 1094); conditions: small-molecule microarray, higher = more signal;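 note: score merges spot fluorescence near 667 nm with spot signal-to-noise ratio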
# [18] = system: Noggin (protein binding on small-molecule microarray); experiment: small molecules binding Noggin protein – biochemical, 635/667 nm fluorescence, primary screen (AID 1095); conditions: 635 nm fluorescence, higher = more signal;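 note: score merges 667 nm feature fluorescence with signal to noise over triplicate slides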
# [19] = target: Neurogenic locus notch homolog protein 3 (Homo sapiens) (UniProt Q9UM47); experiment: small molecules binding NOTCH3 protein – biochemical, 635/667 nm fluorescence, primary screen (AID 1096); conditions: small-molecule microarray, 635 nm fluorescence, higher = more signal
# [20] = probe aEGFR binding to arrayed compounds – biochemical, biotinylated probe, 635/667 nm fluorescence, primary screen (AID 1097); conditions: small-molecule microarray, higher = more signal;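 note: probe is a biotinylated anti-EGFR antibody binding compounds printed on slides; score combines fluorescence near 667 nm and signal to noise of each spot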
# Chain of Neurogenic locus notch homolog protein 2 (Homo sapiens) (Q04721 whole entry, looked up, canonical isoform): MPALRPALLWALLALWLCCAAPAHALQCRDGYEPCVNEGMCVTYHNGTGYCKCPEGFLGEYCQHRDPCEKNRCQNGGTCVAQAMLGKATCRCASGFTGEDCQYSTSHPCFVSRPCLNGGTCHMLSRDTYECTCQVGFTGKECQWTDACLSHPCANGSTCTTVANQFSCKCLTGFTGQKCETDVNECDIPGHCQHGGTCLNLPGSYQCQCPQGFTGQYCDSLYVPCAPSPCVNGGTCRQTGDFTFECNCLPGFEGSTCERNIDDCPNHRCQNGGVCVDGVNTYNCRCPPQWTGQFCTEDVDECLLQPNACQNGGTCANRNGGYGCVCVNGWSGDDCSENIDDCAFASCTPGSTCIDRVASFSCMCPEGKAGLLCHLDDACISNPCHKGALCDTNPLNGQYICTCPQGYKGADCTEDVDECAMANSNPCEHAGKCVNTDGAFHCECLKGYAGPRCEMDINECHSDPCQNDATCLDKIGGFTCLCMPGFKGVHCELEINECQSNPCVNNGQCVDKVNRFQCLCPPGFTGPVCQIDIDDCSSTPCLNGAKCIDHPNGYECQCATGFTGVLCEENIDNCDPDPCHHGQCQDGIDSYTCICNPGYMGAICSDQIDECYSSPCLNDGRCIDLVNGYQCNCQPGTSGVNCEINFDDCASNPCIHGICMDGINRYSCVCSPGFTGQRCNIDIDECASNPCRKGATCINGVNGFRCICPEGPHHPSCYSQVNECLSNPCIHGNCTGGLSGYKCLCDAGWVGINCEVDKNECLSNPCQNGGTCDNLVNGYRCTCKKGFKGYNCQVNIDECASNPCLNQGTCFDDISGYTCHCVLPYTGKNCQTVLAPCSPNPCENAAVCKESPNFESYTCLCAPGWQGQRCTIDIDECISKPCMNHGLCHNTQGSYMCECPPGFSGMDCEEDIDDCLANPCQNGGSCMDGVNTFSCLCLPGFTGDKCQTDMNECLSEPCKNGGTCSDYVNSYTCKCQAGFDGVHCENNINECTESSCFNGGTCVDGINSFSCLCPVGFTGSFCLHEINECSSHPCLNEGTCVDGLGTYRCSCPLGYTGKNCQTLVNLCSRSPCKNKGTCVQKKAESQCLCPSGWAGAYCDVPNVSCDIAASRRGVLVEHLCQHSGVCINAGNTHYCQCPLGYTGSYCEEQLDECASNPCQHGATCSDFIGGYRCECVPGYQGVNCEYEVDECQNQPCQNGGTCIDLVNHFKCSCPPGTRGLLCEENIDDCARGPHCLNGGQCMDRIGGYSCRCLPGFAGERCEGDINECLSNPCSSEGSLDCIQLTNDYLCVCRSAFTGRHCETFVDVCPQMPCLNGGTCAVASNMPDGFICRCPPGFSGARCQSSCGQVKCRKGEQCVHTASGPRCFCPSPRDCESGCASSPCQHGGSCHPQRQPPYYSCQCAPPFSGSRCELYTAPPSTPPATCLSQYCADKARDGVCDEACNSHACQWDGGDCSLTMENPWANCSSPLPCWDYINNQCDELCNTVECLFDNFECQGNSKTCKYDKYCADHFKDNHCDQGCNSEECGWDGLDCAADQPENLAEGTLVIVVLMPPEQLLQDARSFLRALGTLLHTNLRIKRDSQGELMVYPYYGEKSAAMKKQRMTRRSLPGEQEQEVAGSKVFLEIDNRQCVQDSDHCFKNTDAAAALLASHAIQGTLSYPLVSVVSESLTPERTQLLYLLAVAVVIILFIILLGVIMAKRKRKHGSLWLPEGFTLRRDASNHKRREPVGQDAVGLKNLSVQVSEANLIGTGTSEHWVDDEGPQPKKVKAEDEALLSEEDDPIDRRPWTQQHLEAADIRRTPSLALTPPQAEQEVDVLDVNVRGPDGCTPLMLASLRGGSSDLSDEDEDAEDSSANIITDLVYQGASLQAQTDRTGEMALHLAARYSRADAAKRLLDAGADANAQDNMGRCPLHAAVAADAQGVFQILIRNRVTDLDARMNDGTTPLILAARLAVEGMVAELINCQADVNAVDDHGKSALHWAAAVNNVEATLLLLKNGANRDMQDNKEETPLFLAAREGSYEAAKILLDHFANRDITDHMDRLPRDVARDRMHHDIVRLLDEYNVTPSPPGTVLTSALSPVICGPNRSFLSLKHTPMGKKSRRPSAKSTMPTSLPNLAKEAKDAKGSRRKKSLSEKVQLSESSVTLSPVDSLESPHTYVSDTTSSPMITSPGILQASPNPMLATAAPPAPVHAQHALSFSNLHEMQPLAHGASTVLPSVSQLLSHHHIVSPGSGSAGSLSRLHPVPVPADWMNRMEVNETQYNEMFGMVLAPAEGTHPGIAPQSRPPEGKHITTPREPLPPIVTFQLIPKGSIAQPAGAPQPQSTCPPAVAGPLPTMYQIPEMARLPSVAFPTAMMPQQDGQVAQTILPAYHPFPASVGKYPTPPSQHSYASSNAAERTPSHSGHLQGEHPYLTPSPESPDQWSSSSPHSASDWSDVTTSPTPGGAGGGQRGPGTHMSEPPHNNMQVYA
# Chain of Neurogenic locus notch homolog protein 3 (Homo sapiens) (Q9UM47 whole entry, looked up): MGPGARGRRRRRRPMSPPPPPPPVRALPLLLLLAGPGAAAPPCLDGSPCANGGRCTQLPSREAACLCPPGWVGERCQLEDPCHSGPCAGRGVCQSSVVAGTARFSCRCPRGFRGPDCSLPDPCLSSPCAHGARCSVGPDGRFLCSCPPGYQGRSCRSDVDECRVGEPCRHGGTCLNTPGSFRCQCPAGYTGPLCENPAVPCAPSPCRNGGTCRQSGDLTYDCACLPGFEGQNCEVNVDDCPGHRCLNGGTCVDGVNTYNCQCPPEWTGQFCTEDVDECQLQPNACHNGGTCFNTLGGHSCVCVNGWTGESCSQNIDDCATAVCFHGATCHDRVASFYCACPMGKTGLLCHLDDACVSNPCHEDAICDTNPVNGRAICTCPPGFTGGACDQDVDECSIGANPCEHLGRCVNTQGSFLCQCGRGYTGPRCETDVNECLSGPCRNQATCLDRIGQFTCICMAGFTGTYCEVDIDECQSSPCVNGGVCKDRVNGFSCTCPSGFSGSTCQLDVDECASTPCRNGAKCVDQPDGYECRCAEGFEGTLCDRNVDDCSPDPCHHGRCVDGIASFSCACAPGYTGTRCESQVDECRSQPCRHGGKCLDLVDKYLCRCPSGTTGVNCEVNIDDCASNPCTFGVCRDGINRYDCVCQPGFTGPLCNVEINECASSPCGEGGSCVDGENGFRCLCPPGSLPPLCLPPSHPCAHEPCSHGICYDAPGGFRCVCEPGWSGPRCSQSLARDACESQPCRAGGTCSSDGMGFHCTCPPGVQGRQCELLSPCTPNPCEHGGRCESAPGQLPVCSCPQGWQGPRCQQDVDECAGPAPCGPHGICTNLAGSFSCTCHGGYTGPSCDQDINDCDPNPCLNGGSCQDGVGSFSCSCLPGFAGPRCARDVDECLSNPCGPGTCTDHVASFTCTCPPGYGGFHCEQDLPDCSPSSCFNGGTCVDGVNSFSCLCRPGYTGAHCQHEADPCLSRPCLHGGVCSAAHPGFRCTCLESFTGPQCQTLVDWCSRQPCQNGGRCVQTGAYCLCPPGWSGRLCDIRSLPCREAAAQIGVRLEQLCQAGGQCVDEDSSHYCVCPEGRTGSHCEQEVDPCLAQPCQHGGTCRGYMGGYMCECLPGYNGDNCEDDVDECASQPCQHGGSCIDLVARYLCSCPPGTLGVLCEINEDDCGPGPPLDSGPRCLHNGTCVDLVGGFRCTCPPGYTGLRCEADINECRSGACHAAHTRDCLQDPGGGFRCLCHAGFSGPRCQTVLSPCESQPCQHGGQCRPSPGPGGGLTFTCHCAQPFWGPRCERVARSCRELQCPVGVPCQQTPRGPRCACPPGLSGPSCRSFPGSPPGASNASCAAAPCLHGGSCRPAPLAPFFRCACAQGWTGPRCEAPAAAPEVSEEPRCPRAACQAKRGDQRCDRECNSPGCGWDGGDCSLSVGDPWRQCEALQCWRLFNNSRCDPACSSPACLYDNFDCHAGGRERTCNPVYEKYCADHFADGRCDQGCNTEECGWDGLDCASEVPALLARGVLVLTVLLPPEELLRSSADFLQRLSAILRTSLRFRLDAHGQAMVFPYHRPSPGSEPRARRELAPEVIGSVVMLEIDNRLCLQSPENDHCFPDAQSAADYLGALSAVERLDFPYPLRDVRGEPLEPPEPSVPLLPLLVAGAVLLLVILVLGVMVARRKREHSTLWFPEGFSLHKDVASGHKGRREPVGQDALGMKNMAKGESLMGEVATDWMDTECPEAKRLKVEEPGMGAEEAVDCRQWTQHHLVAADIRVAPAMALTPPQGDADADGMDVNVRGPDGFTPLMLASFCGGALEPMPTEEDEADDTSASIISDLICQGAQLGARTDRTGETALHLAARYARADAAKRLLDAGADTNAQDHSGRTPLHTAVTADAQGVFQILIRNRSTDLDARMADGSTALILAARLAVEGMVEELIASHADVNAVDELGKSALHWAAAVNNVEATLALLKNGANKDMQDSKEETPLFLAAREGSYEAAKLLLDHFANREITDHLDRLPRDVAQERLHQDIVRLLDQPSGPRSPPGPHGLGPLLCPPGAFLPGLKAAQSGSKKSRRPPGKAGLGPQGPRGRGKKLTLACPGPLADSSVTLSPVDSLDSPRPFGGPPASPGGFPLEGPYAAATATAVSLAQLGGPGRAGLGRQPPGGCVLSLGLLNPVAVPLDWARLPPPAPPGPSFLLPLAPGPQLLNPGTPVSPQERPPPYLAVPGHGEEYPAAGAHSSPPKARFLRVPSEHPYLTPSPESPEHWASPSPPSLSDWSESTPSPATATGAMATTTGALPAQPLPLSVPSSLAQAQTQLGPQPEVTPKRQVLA
SMILES,composite z-score [1],composite z-score [2],composite z-score [3],composite z-score [4],composite z-score [5],composite z-score [6],composite z-score [7],z-score [8],composite z-score [9],composite z-score [10],composite z-score [11],z-score [12],z-score [13],z-score [14],composite z-score [15],z-score [16],composite z-score [17],composite z-score [18],composite z-score [19],composite z-score [20]
COCCOC(=O)N1C(=O)[C@@]2(c3cc(C#CCNC(N)=O)ccc31)[C@H](C(N)=O)[C@H]1C(=O)O[C@H](c3ccccc3)[C@H](c3ccccc3)N1[C@@H]2c1ccc(OCCO)cc1,-0.147,0.0525,-0.0139,0.309,1.16,0.564,0.342,1.34 (inactive),0.459,-0.0427,1.55,0.517 (inactive),0.0121 (inactive),1.98 (inactive),1.53,-0.27 (inactive),-0.0054,1.23,1.07,-0.0085
C=C[C@@H](O)[C@H]1CC(c2ccccc2)=NO1,-0.0317,-0.1,-0.0692,-0.105,-0.138,-0.37,-0.262,1.6 (inactive),0.266,0.172,-0.425,-0.347 (inactive),-0.954 (inactive),-0.657 (inactive),-0.141,1.13 (inactive),-0.0339,-0.174,-0.872,-0.0844
COC(=O)C(CC#Cc1ccc2c(c1)[C@]1(C(=O)N2)[C@H](c2ccc(O)cc2)N2[C@H](c3ccccc3)[C@H](c3ccccc3)OC(=O)[C@H]2[C@@H]1C(=O)O)C(=O)OC,-0.331,-0.11,-0.132,0.206,0.63,0.82,0.798,0.831 (inactive),1.25,0.0505,0.439,1.22 (inactive),-0.489 (inactive),-0.922 (inactive),2.96,-1.28 (inactive),-0.166,0.307,0.64,-0.0152
NC(=O)NCC#Cc1ccc2c(c1)[C@]1(C(=O)N2)[C@H](c2ccc(O)cc2)N2[C@H](c3ccccc3)[C@H](c3ccccc3)OC(=O)[C@H]2[C@@H]1C(N)=O,0.373,-1.07,-0.0925,-0.568,-0.847,-0.283,0.266,-1.07 (inactive),-0.139,0.202,0.64,0.321 (inactive),0.736 (inactive),0.183 (inactive),1.46,0.248 (inactive),-0.072,-0.238,-1.19,-0.187
CC1CC/C=C\[C@H]2OC34C=CCN(Cc5ccccc5)C(=O)[C@H]3N(CCO)C(=O)[C@@H]4C2C(=O)O1 (stereo not given in full),0.767,2.2,-0.0662,1.1,-0.821,1.86,1.51,0.781 (inactive),-0.253,-0.0994,0.205,-0.404 (inactive),-0.791 (inactive),0.285 (inactive),1.27,1.36 (inactive),-0.0042,-0.585,-0.127,-0.113
Cc1ccc(C(C)CC(O)C2C=CC3C(=O)N(Cc4ccccc4)C(=O)C3N2n2cnnc2)o1 (stereo not given),1.67,0.46,0.522,0.703,1.29,0.907,1.44,0.386 (inactive),2.16,0.488,1.49,-3.19 (inactive),-2.84 (inactive),-0.829 (inactive),2.51,-1.56 (inactive),1.1,0.0433,1.09,0.778
O=C1C2C=CC(C(O)c3ccc(Br)cc3)N(Nc3ccccc3)C2C(=O)N1c1ccccc1 (stereo not given),0.385,0.227,0.191,0.82,1.41,1.86,1.09,-2.33 (inactive),-0.194,-0.0645,0.826,0.379 (inactive),0.443 (inactive),0.84 (inactive),2.12,-1.59 (inactive),0.228,-0.325,1.12,-0.0123
N#Cc1ccc(NN2C(C(O)c3ccco3)C=CC3C(=O)N(c4ccccc4)C(=O)C32)cc1 (stereo not given),0.188,-0.0615,-0.0133,0.758,0.54,0.989,0.754,0.768 (inactive),0.39,-0.249,0.327,0.0011 (inactive),0.376 (inactive),1.7 (inactive),2.41,-3.5 (inactive),0.0815,-0.0593,0.591,-0.0411
C#CCOC(=O)N[C@H](C=CCCCC)c1ccccc1,0.209,0.108,0.0934,0.239,1.33,2.33,1.31,-0.237 (inactive),0.129,0.382,-0.893,0.126 (inactive),-0.091 (inactive),0.0673 (inactive),2.96,0.392 (inactive),0.148,-0.373,-0.404,0.0082
C=CCN1C(=O)[C@@]2(O[C@@H](CCO)[C@H]([Si](C)(C)c3ccc(OC)cc3)[C@H]2C)c2cc(NC(=O)[C@H](C)O)ccc21,-0.0083,0.558,-0.0243,1.03,0.503,0.915,1.1,-0.737 (inactive),0.005,-0.169,1.54,0.988 (inactive),-1.64 (inactive),-0.0361 (inactive),3.15,0.571 (inactive),-0.0622,0.959,0.759,-0.0485

# Reference: PubChem BioAssay
